# Assay outcomes: PubChem BioAssay, several laboratories
# A selection: hits, their analogues and other compounds. The true share with any hit is near 4.8%.
# DAX1 inh-1: NR0B1 (DAX1) inhibition; HEK293 Gal4-DAX1 luciferase reporter, luminescence; inhibition, % at 6.75 µM; actives 0.99% (n = 340,000); AID 504766;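 active means inhibition above the mean over all tested compounds plus 3 SD, cut at about 4.2% in these data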;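 further: 0% = DAX1-transfected cells with DMSO and 100% = empty-vector control cells with DMSO; inhibition shows as a rise in luminescence from relieved DAX1 repression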
# hcDAF12 agonist: activators of H. contortus DAF-12 nuclear receptor. AID 652067. HEK293 hcDAF-12 lit1-tk-luc reporter, luminescence; 0% DMSO, 100% Δ7-dafachronic acid. actives 1.4% (n = 370,000). activation, % at 6.8 µM;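 active means activation above the mean of all tested compounds plus 3 SD, cut at about 5.5% in these data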;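 further: 100% = response to 3 µM Δ7-dafachronic acid high control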
# hgDAF12 agonist: hgDAF-12 agonism, primary luciferase screen; activation, % at 6.8 µM; actives 1.8% (n = 370,000); HEK293 GAL4-hgDAF12 UAS-luciferase reporter, agonist luminescence; normalized to butyrate control;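 active means activation above a cutoff set at the mean of all screened compounds plus 3 SD, cut at about 10% in these data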;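 further: 0% = DMSO wells and 100% = sodium butyrate wells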
# NR1D1 modulator: Rev-erb alpha (human) modulation | Rev-erbα–FITC-DNA binding, fluorescence polarization, 90 min | activity, % at 10 µM | AID 1259318 | actives 0.79% (n = 370,000) | P20393;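 active means activity above about 14%, limit read from the data; passing the limit was not always enough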;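 further: 0% = DMSO wells with 35 nM protein and 100% = DMSO wells with 750 nM protein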
# Target sequence (P20393 whole entry, looked up): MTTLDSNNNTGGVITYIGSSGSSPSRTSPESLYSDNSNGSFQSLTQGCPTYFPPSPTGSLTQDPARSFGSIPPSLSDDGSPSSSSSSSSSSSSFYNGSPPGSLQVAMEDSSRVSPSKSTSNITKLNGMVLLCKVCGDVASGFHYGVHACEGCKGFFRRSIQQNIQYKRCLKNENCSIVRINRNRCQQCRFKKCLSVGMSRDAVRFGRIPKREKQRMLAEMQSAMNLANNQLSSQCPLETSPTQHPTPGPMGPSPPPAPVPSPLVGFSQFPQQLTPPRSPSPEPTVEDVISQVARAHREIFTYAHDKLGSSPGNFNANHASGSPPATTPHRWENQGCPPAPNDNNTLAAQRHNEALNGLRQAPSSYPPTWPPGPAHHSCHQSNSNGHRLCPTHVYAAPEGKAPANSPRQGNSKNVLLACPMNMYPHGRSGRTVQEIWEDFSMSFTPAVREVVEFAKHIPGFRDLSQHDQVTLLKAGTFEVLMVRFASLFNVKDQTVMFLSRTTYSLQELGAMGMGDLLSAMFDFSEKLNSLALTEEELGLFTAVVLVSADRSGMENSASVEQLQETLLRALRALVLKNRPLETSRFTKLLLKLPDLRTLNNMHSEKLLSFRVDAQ
# ssDAF12 agonist: activators of S. stercoralis DAF-12 nuclear receptor; HEK293 ssDAF-12/GRIP1 lit1-tk-luc reporter, luminescence; % of 3 µM dafachronic acid response; activation, % at 6.8 µM; actives 1% (n = 370,000);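 active means activation above the mean over all tested compounds plus 3 SD, cut at about 0.9% in these data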;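 further: 0% = DMSO-only wells and 100% = 3 µM delta7-dafachronic acid wells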
# DAX1 inh-2: inhibitors of DAX1 repression of SF-1 activated StAR promoter | AID 652010 | inhibition, % at 6.8 µM | HEK293T StAR-luciferase reporter, SF-1/DAX-1 repression relief | actives 1.1% (n = 370,000);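 active means inhibition above the mean over all tested compounds plus 3 SD, cut at about 3.6% in these data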;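 further: 0% = DAX-1 cells with DMSO and 100% = cells lacking DAX-1 with DMSO; higher inhibition means more luminescence from relief of DAX-1 repression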
# NR1D1 mod conf: confirmation of modulators of human Rev-erb alpha DNA binding. shares compounds with NR1D1 modulator. Rev-erb alpha FITC-DNA binding, fluorescence polarization, 90 min. activation, % at 25 µM. actives 61% (n = 3,000). AID 1259319;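 active means activation at or above a set limit, or at least 3 SD above the negative control mean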;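 further: 0% = 35 nM protein with DMSO and 100% = 750 nM protein high control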
# RORg counter: counter-screen for Rev-erb alpha modulators: RORgamma DNA binding; shares compounds with NR1D1 modulator; purified RORgamma protein-FITC-DNA binding, fluorescence polarization; IC50, µM; actives 8% (n = 910);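 active means Compounds whose fitted half-maximal concentration for disrupting protein-DNA binding is below 10 micromolar; the record names Rev-erb in its text, so the target is in doubt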
# * = called active by the depositor; i = inactive; · = no result given.
SMILES,DAX1 inh-1,hcDAF12 agonist,hgDAF12 agonist,NR1D1 modulator,ssDAF12 agonist,DAX1 inh-2,NR1D1 mod conf,others
Cc1ccccc1NC(=O)N(C)[C@H]1C[C@H]2c3[nH]c4c(-c5ccc6c(c5)OCO6)cccc4c3CCN2C[C@H]1[C@H](C)O,·,0,6,-4,-1,0,·,
O=C(O)c1c(-c2ccccc2)oc2ccc(O)cc12,1,0,2,1,-1,0,·,
C/C(=N\NC(=S)Nc1cc(S(=O)(=O)N2CCOCC2)ccc1Cl)c1ccc(N2CCOCC2)cc1,-3,-2,-2,-3,-2,0,·,
O=C(NNC(=S)Nc1ccccc1)NNC(=S)Nc1ccccc1,0,0,1,-3,-1,0,·,
N=C(SC1CC(=O)N(c2ccc(F)cc2)C1=O)N1N=C(c2ccccc2)CC1c1ccccc1 (stereo not drawn),0,0,-5,19*,-1,1,0,
COCCCn1c(=O)c2sccc2n(Cc2ccccc2)c1=O,0,-2,-1,2,-1,0,·,
CCOc1cc(/C=N/Nc2nc(Nc3ccccc3)nc(N3CCCCC3)n2)ccc1OCC(=O)O,0,-1,-1,3,-1,0,·,
O=C(C[n+]1cc(Br)cc2ccccc21)c1ccc(Br)cc1,-1,5,1,4,-1,0,·,
CCC(N=c1cc(-c2ccc(OC)c(OC)c2)oc2ccc(C)cc12)C(=O)O (stereo not drawn),1,-3,1,-3,-1,0,·,
COc1ccc(C(CNC(=O)c2cccc(NS(=O)(=O)c3ccccc3)c2)N(C)C)cc1 (stereo not drawn),1,1,3,4,0,4,·,
COc1cc(C(=O)Nc2nnc(-c3sccc3C)s2)cc(OC)c1OC,0,-2,-1,93*,-1,-1,117*,RORg counter=>40
CCCC(=O)N(CCN1CCOCC1)c1nc2c(OCC)cccc2s1,0,·,·,·,·,·,·,
CCCCNC(=O)c1nn2c(C(F)(F)F)cc(-c3ccc(OC)cc3)nc2c1Br,-1,-1,-1,48*,-1,0,9,
C[n+]1ccc(/C=C/c2c[nH]c3ccc(F)cc23)cc1,-2,-1,-8,125*,-1,-1,90*,RORg counter=>40
COc1cccc(COC(=O)c2cc(S(=O)(=O)N3CCCCC3)ccc2N2CCOCC2)c1OC,0,0,1,20*,-1,0,0,
COc1ccccc1C(=O)Nc1nc2ccccc2s1,-9,-7,-17,34*,-3,-2,41*,RORg counter=>40
Cc1cc2ccccc2nc1SCC(=O)N1c2ccccc2CC1C (stereo not drawn),0,-2,1,147*,-1,1,-2,
O=C(CCn1nnc2ccccc21)Nc1nnc(-c2ccccc2F)s1,2,0,-1,28*,-1,0,17,
CN1CCS/C1=C\C=C1/SC(=S)N(CC(=O)O)C1=O,0,0,-2,293*,0,0,173*,RORg counter=>40
COc1cc(/C=C(\C#N)C(=O)Nc2cc(C(F)(F)F)ccc2Cl)ccc1OCC(=O)Nc1cccc(C(F)(F)F)c1,0,-3,1,34*,-1,0,19*,
C/C(=C/c1oc2ccc(O)cc2c1[N+](=O)[O-])N(C)C,1,-1,2,22*,-1,0,25*,
COc1ccc(CNc2ncccc2[N+](=O)[O-])cc1,0,-1,5,1,0,1,·,
CN(C)/C=C1\C=C2C(=O)c3ccccc3N2C1=O,2,1,-1,340*,-1,0,229*,RORg counter=1.1*
CCOC(=O)c1sc(NC(=O)c2ccc(S(=O)(=O)N(C)C)cc2)nc1C,-1,-1,4,36*,-1,0,38*,RORg counter=>40
Cc1cc(NC(=O)c2cccc(C(=O)Nc3cc(C)on3)n2)no1,0,0,3,22*,-1,0,17*,
SMILES,DAX1 inh-1,hcDAF12 agonist,hgDAF12 agonist,NR1D1 modulator,ssDAF12 agonist,DAX1 inh-2,NR1D1 mod conf,others
CC(=O)c1cnc2cc(-c3ccc(Cl)cc3)nn2c1C,1,1,6,28*,-1,1,10,
Cc1nc2cc[nH]n2c(=O)c1CCc1ccccc1,·,-1,-2,-1,-1,0,·,
CC1CC1C(=O)Nc1nc(-c2cccs2)c(-c2cccs2)s1 (stereo not drawn),1,5,2,53*,2.0*,0,75*,RORg counter=i
COc1ccc(C2N=C(c3ccccc3)NC(c3ccccc3)=N2)cc1,0,-2,0,6,-1,0,·,
CC1CCCN(C(=O)Cn2c(=O)oc3cc(S(=O)(=O)N4CCCCC4)ccc32)C1 (stereo not drawn),2,0,-1,0,-1,2,·,
CCCOc1ccc(F)cc1-c1cc(C(=O)Nc2ccccc2)[nH]n1,·,-2,7,21*,-2,-2,-7,
O=C(NC1CCCCN(Cc2cccc(C(F)(F)F)c2)C1=O)c1ccc(F)cc1 (stereo not drawn),·,-1,-1,-1,-2,-2,·,
Cc1c(C(=O)NC2CCCCC2)sc2ncnc(N3CCN(c4ccccc4)CC3)c12,0,2,2,39*,-1,0,16,
Cc1ccc(Nc2nnc(SCC(=O)Nc3cccc(S(=O)(=O)NC4=NCCCCC4)c3)s2)cc1,-1,1,3,-1,0,0,·,
COc1ccc(C(=O)COc2ccc(F)cc2)c(O)c1,3,2,7,-6,-1,0,·,
COCc1cc(C)nc(Nc2ccc(C)cc2C)c1C#N,1,3,0,29*,0,-1,1,
CCN(CC(=O)NCc1ccc(Cl)cc1)C(=O)c1ccc2cc(OC)ccc2c1,0,-1,-1,105*,-1,0,102*,RORg counter=>40
COC(=O)[C@]12C[C@H](CC(=O)NCc3ccc(C)o3)C(=O)N(Cc3ccc4c(c3)OCO4)C1=C[C@H](C(C)(C)C)O[C@@H]2C,·,-3,0,11,-1,-1,·,
CCOC(=O)CC1C(=O)NCCN1C(=O)c1ccc(Cl)cc1 (stereo not drawn),0,0,-1,-13,-1,0,·,
COC(=O)[C@]12C[C@H](CC(=O)NCc3ccc(C)o3)C(=O)N(Cc3ccc4c(c3)OCO4)C1=C[C@H](COCc1ccccc1)O[C@@H]2C,·,-3,-1,3,-1,-2,·,
